Assay results published in the supplement of paper PMC11732987, “Enantioselective OTUD7B fragment discovery through chemoproteomics screening and high-throughput optimisation” (Communications Chemistry, 2025).

Experiments:
Assay in all cases: log2 ratio of Biotin-Ahx-Ub-VS probe labelling (fragment/DMSO); higher = less target engagement (more negative = stronger competition), active = hit call of the paper (q ≤ 0.05, log2 ratio ≤ -1)
Conditions in all cases: compound concentration: 200 uM; treatment time: 3 h
USP34 = USP34 (UniProt Q70CQ2)
Summary of the method: (§1)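 HEK293T lysate in Tris/CHAPS/IGEPAL buffer with protease inhibitors (495 µg per sample) was given fragment at 200 µM or vehicle for 3 h, in triplicate. It then received Biotin-Ahx-Ub-VS at 0.5 µM final for 1 h. Labelled DUBs were NeutrAvidin-enriched, digested with LysC and trypsin, and run by diaPASEF LC-MS/MS. Values are average log2 fragment/vehicle ratios by unpaired t-test on global-median-normalised Spectronaut quantities of proteins with ≥2 unique peptides.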

USP36 = biological target: T1, USP36 (UniProt Q9P275)
T1 sequence (whole entry): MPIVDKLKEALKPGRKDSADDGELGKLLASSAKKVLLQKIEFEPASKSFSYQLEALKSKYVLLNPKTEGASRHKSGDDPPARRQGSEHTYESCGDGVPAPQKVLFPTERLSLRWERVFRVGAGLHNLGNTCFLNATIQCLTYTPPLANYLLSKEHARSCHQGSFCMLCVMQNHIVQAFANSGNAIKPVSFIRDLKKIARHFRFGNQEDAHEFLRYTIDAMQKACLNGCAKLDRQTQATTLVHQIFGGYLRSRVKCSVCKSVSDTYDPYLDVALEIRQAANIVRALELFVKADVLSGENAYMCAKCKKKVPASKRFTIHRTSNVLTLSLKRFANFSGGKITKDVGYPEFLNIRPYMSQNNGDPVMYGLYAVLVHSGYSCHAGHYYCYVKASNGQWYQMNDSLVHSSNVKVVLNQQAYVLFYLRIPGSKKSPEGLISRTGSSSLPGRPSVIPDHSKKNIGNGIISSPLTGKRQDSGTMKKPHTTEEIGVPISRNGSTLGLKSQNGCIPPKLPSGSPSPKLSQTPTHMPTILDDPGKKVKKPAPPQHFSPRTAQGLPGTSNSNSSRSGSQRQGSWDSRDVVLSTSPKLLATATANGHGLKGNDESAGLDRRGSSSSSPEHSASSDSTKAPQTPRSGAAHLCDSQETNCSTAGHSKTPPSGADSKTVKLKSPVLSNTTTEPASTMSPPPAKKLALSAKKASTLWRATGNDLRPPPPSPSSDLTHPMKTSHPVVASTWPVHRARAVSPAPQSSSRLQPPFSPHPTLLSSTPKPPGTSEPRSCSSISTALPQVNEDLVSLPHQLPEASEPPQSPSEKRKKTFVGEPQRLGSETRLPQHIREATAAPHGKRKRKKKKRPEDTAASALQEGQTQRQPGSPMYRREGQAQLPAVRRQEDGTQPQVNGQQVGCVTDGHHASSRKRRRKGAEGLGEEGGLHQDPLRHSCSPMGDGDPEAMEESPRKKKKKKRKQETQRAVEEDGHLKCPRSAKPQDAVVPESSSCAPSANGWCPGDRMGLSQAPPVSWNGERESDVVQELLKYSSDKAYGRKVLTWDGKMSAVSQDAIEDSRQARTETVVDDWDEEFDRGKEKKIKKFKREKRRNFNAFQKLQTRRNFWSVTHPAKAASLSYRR
Summary of the method: as §1

USP38 = biological target: T2, USP38 (UniProt Q8NB14)
T2 sequence (whole entry): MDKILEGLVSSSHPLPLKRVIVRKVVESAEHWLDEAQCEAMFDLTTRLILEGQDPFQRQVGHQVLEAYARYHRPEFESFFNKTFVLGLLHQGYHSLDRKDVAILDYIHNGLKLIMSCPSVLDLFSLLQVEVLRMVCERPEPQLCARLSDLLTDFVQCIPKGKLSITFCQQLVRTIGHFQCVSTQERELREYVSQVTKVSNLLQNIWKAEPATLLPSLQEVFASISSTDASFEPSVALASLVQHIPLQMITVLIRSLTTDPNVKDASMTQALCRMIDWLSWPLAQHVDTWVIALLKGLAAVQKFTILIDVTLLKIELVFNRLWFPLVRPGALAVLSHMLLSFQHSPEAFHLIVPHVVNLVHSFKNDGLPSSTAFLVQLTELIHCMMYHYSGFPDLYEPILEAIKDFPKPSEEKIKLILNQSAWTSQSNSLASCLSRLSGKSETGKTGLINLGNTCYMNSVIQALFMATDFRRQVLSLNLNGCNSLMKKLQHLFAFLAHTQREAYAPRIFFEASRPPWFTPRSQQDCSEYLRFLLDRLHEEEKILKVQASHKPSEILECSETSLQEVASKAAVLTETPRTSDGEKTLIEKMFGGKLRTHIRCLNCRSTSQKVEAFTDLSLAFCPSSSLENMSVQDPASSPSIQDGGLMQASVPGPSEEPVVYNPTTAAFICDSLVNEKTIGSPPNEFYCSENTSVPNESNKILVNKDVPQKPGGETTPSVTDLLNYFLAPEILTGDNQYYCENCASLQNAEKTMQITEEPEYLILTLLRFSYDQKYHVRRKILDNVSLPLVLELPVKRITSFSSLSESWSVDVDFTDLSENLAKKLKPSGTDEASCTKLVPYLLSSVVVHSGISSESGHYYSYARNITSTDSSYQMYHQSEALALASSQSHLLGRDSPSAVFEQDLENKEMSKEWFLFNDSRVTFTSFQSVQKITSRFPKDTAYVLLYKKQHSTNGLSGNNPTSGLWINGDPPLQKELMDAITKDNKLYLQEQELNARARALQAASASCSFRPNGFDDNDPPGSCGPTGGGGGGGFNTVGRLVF
Summary of the method: as §1

USP39 = biological target: T3, USP39 (UniProt Q53GS9)
T3 sequence (whole entry): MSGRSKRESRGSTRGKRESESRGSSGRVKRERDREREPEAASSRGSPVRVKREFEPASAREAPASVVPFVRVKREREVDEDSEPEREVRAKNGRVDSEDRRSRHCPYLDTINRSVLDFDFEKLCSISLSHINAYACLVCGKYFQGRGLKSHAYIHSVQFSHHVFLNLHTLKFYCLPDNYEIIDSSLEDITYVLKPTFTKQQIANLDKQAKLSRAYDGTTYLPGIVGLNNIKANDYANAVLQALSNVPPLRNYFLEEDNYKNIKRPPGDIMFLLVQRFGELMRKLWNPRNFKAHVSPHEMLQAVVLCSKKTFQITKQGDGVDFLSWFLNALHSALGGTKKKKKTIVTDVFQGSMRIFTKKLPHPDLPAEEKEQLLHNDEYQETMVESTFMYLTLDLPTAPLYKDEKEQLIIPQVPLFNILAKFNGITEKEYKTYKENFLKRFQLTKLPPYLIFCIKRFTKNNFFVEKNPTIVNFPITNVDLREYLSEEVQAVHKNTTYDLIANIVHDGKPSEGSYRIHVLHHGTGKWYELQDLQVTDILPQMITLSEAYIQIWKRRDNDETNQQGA
Summary of the method: as §1

USP4 = biological target: T4, USP4 (UniProt Q13107)
T4 sequence (whole entry): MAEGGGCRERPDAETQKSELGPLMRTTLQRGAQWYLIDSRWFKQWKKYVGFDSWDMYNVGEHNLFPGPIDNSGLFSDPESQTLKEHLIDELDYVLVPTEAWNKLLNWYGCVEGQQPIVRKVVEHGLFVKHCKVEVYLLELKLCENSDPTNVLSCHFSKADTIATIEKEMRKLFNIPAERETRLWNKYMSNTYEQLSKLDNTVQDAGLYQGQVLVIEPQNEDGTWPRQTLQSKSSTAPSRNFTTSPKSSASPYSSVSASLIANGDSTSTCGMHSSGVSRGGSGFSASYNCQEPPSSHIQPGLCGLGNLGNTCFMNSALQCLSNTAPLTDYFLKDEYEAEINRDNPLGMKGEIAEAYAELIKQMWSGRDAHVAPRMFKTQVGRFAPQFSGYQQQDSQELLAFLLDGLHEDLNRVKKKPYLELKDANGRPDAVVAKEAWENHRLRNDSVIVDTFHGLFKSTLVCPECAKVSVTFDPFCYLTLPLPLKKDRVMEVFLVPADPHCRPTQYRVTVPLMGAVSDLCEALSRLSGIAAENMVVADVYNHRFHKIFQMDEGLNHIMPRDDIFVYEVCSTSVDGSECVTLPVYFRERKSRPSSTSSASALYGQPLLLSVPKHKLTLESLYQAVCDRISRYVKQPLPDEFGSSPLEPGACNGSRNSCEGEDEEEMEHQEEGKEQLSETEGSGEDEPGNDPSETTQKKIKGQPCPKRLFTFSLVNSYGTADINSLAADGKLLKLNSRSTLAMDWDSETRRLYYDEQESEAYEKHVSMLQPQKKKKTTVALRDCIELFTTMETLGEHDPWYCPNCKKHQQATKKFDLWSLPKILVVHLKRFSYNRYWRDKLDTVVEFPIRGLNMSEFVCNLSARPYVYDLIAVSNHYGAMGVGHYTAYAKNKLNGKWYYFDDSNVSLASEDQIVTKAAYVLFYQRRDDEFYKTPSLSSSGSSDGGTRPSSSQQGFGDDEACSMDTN
Summary of the method: as §1

Measured: log2 ratio of Biotin-Ahx-Ub-VS probe labelling

Sequence of USP34 (Q70CQ2 whole entry, the tested form may be a part): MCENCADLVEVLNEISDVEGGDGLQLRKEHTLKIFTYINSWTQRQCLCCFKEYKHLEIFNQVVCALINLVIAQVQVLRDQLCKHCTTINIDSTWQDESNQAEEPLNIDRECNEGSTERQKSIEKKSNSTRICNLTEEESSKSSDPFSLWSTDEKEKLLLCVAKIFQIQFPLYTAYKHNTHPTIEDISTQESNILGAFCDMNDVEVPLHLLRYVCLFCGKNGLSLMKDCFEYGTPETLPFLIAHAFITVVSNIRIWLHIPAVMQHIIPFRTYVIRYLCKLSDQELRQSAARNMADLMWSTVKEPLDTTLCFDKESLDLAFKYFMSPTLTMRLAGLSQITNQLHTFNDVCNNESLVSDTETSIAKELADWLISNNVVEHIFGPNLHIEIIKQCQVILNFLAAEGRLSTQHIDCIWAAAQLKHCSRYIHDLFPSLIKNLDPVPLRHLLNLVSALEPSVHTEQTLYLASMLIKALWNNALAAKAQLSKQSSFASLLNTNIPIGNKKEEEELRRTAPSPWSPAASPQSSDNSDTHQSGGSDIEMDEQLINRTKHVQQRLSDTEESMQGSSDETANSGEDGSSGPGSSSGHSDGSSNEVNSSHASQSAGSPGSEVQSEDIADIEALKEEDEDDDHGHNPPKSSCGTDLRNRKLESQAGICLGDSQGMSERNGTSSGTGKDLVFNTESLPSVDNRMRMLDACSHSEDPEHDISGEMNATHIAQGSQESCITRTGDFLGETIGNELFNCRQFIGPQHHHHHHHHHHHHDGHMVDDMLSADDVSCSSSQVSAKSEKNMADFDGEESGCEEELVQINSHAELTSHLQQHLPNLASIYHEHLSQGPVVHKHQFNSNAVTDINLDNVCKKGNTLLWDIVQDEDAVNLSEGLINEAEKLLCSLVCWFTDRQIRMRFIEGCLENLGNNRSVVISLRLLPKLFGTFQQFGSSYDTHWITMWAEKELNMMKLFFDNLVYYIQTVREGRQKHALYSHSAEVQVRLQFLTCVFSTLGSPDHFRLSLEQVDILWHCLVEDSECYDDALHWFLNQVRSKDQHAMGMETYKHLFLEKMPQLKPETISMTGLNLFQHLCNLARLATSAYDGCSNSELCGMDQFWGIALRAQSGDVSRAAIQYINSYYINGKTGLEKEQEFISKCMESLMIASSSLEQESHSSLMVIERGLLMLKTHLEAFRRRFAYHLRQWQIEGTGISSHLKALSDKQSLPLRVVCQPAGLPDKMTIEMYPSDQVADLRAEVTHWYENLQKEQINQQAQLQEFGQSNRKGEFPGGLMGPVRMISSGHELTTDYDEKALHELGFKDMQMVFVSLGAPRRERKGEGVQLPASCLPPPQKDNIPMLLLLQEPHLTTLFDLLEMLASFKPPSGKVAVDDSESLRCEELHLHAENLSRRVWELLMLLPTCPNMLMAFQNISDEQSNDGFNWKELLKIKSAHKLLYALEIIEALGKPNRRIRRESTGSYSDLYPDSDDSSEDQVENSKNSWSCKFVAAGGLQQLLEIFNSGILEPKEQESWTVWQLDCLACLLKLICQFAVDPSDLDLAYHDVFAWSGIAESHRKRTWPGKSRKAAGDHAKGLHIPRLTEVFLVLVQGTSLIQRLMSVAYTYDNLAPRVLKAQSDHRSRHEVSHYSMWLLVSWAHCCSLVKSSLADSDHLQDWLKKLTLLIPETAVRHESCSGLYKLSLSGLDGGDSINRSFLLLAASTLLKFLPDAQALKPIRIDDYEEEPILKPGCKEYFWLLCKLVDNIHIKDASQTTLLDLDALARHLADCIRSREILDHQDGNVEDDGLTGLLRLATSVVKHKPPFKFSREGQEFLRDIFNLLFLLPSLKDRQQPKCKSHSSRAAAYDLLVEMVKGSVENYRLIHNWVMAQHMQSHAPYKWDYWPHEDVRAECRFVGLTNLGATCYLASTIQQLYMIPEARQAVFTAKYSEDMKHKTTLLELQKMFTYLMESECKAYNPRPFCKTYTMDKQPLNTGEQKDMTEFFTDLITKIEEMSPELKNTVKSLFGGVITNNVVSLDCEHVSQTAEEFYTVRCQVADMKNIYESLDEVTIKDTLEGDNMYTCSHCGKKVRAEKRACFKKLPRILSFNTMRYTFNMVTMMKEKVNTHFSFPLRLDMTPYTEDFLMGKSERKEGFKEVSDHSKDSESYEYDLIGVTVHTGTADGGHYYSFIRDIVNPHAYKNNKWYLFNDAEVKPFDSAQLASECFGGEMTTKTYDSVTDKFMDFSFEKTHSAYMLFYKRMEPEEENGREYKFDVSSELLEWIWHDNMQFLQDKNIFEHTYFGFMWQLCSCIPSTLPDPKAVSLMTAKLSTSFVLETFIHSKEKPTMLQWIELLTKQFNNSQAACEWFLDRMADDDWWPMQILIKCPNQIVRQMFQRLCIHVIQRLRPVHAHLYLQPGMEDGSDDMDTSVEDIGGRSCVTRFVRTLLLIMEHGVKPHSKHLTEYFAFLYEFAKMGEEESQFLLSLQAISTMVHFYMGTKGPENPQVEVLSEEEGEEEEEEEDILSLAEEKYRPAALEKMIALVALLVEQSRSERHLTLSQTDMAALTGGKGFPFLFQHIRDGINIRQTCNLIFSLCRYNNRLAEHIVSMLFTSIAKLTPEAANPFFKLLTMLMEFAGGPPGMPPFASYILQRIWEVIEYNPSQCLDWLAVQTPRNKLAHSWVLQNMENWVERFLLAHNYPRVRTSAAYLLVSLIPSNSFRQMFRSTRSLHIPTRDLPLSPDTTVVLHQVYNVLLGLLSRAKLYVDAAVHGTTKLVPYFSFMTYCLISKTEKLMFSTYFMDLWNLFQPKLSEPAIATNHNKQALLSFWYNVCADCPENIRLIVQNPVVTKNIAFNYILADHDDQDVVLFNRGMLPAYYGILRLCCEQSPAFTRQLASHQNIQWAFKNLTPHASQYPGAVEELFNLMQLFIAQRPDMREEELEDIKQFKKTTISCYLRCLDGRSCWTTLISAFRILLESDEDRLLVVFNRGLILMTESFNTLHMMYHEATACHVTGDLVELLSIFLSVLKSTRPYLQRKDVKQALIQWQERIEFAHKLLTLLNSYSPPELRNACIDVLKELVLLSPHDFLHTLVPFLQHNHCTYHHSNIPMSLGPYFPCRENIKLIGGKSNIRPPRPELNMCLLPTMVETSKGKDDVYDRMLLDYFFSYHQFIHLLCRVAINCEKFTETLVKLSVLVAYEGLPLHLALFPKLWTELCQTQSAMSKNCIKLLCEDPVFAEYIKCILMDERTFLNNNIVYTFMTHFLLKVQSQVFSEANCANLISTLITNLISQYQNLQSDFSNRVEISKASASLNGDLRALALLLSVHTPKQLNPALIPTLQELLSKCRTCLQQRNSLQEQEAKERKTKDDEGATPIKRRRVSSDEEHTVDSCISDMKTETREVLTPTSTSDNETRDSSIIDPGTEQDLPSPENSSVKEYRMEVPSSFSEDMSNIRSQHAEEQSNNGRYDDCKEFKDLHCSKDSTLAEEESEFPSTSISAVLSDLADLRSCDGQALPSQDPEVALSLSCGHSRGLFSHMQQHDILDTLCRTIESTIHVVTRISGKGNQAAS

O=C(CCl)N1CCN(C(=O)Nc2ccccc2)CC1
inactive: USP34 -0.102 | USP36 -0.282 | USP38 0.184 | USP39 -0.0496 | USP4 0.0949
